The whole screen tested about 290,000 compounds, of which about 27,000 (9.3%) were called active. The entries come from a sample that favours actives as a whole. A number with no mark means an inactive call. Rule as the data show it: active = inhibition mostly above about 28% (no sharp cut-off); inactive = mostly below about 43%.
Assay: A qHTS for Small Molecule Inhibitors of Shiga Toxin; also: 0% is about no effect
Conditions: Vero cells, Shiga toxin protein synthesis inhibition reporter; at 38.7 µM, stronger effect = higher value

Compound | inhibition
C/C(=N/OC(=O)c1cccc(C(F)(F)F)c1)c1cnccn1 | -18.2%
COc1ccc(C(=O)NC2CC2)cc1OC1CCN(C/C=C/c2ccccc2)CC1 | -9.42%
COc1ccc(NC(=O)c2ccc(C#CC(C)(C)O)cc2)cc1 | 28%
COc1ccccc1C(C)NC(=O)Cc1ccsc1 (configuration not stated) | -7.47%
C=CCNC(=O)/C=C/c1ccc(C(C)C)cc1 | 96.1% (active)
COc1ccc(C(C)NC(=O)C23CC4CC(CC(C4)C2)C3)cc1 (configuration not stated) | -10.2%
Cc1nc2sccn2c(=O)c1S(=O)(=O)NCCc1ccccc1 | -9.77%
O=c1cc(-c2ccc(O)cc2)oc2c([C@@H]3O[C@H](CO)[C@@H](O)[C@H](O)[C@H]3O)c(O)cc(O)c12 | 18.1%
Cc1ccc(-n2c(C)cc(/C=N\NC(=O)CC(=O)NC(C)C)c2C)cc1 | 21.4%
CCC1=C(OC(=O)N(CC)CC)N2C(=O)OC(=NCCc3c[nH]c4ccccc34)[C@]2(C)[C@H]2C1=CC[C@H]1C(=O)N(CC)C(=O)[C@H]12 | 2.44%
COc1ccc2c(c1OC)C(=O)OC2c1c(O)nc(SC)n(-c2ccccc2)c1=O (configuration not stated) | -8.28%
O=C(CS(=O)(=O)c1ccccc1)Nc1ccc(S(=O)(=O)Nc2ccccn2)cc1 | -7.44%
CCOC(=O)C(C)n1cnc2c(nnn2-c2ccc(F)cc2)c1=O (configuration not stated) | 18.3%
O=C(N/N=C/c1ccccn1)c1cccnc1 | 39.2% (active)
CN(c1ccccc1)S(=O)(=O)c1ccc2[nH]c(=O)[nH]c2c1 | 21.5%
C1=C(CCNc2ncnc3c2cnn3-c2ccccc2)CCCC1 | 190% (active)
O=C(Nc1ccccc1)C1CCN(C(=O)c2ccc(Br)cc2)CC1 | 6.29%
COc1ccc(-c2nnc(SC(=O)N3c4ccccc4Sc4ccccc43)o2)cc1 | 18.6%
Cc1ccc2nc(-c3ccncc3)cc(C(=O)Nc3ccncc3)c2c1 | 11.4%
CN(Cc1c(F)cccc1Cl)S(=O)(=O)c1cccs1 | 20.7%
Cn1c(=NC(=O)CSCC(=O)N2CCCCC2)sc2ccccc21 | 20.2%
Cc1ccc(S(=O)(=O)/N=C(/Nc2ccccn2)c2ccc(Cl)cc2)cc1 | 31.5% (active)
O=C(NNC(=O)c1cc2c(s1)CCCC2)c1ccccc1 | 110% (active)

Compound | inhibition
CCOC(=O)C1(CCOc2ccccc2)CCN(Cc2ccc(C#CCCO)cc2)CC1 | -10.3%
O=C(CN(C(=O)CCC(=O)Nc1nccs1)c1ccc(F)cc1)NCc1ccc2c(c1)OCO2 | -6.5%
CCOc1ccccc1NC(=O)C1CCCN(S(=O)(=O)c2ccccc2)C1 (configuration not stated) | -4.05%
CN1CCN(c2ccccc2NC(=O)COc2ccc(C3CCCCC3)cc2)CC1 | 16.9%
COc1ccc(/C=C/c2nnc(NC(=O)C(C)C)s2)cc1 | 42.3% (active)
Cc1cccc(-c2nc(Nc3ccc(O)cc3)c3ccccc3n2)c1 | -1.6%
COc1ccccc1N1CCC(N2CCN(CC(C)(C)C)C(CCO)C2)CC1 (configuration not stated) | -5.66%
CCOc1ccc(NC(=O)CSc2nncn2C)cc1 | -2.49%
Cc1cnc(C(=O)Oc2cccc(Cl)c2Cl)cn1 | -6.08%
Cc1ccc2occ(/C=N/NC(=O)c3ccccc3C)c(=O)c2c1 | 9.81%
Cc1cc(Cl)c2oc(C(=O)N3CCC(O)(c4ccccc4)CC3)c(C)c2c1 | 18.3%
CCCOC(=O)C1=C(C)NC2=C(C(=O)C(C(=O)OC)C(C)C2)C1c1ccc(N(C)C)cc1 (configuration not stated) | 16.2%
O=C(CSc1nc2ccccc2o1)N/N=C/c1ccccc1C(=O)O | 41.2%
Cc1nn(C)c(C(=O)NNC(=S)NC2CCCCC2)c1Cl | 14.6%
CCOCc1nnc(NC(=O)CCS(=O)(=O)Cc2ccccc2)s1 | -3.13%
CCOc1ccc(N/C(N)=N/c2nc(C)c(C)c(=O)[nH]2)cc1 | 0.318%
S=c1[nH]nc(Nc2ccccc2)s1 | -13.5%
CC(=O)NCCC(=O)Nc1nc(-c2ccc3c(c2)OCCO3)cs1 | 50% (active)
Cc1ccc(O)c(NC(=O)COc2cc(C)ccc2C)c1 | -27.8%
COc1ccc2cc(C(=O)C3CCCN(C(=O)c4sc(C)nc4C)C3)ccc2c1 (configuration not stated) | 15.6%
Cc1ccsc1-c1cc(C(=O)O)c2c(ccc3ccccc32)n1 | 17.5%
O=C(Nc1ccc2c(c1)C(=O)OC2)Nc1cccc2ccccc12 | 12.8%
COC(=O)Cc1ccc(N(Cc2ccccc2F)S(=O)(=O)c2ccc(Br)cc2)cc1 | 9.28%

Compound | inhibition
COc1cc(NC(=O)c2ccc(-c3csc(C)n3)cc2)c(OC)cc1Cl | -19.7%
Cc1cc(Cl)ccc1C(=O)C1CCCN(C(=O)c2nonc2C)C1 (configuration not stated) | -11%
CCCn1c(C)cc(C(=O)COC(=O)c2c(C)nn(-c3ccccc3)c2C)c1C | 37.3% (active)
O=C(Oc1ccc(C(=S)N2CCOCC2)cc1)c1ccc(F)cc1 | -4.36%
COc1ccc(CNc2ccc3c(c2)CCC3)cc1OC | 37.9%
CCC1S/C(=N/N=C/c2ccco2)NC1=O (configuration not stated) | 22%
Cc1nc(C(=O)Nc2ccc(Cl)cc2)sc1C1(C)CC(c2ccccc2)=NO1 (configuration not stated) | -2.44%
Cc1nn(-c2ccccc2)c(C)c1NC(=O)CCl | 16.7%
O=C(c1ccccc1)N1N=C(c2ccccc2O)CC1c1ccc(Br)cc1 (configuration not stated) | 10.4%
CC(=O)Nc1ccc(NC(=O)[C@@H](NC(=O)c2cccc(C)c2)C(C)C)cc1 | -2.98%
COc1ccc(N(CCC#N)S(=O)(=O)c2ccc(Cl)cc2)cc1 | 42.6% (active)
Cc1ccc(S(=O)(=O)CC(=O)NC(C)c2ccccc2)cc1 (configuration not stated) | -1.44%
COC(=O)c1cc(NC(=O)c2cccnc2)ccc1N1CCOCC1 | 26.8%
O=C(Nc1nnc(C2CC2)s1)c1ccccn1 | 109% (active)
COc1cc(CCC(=O)OCC(=O)Nc2cccc(S(N)(=O)=O)c2)cc(OC)c1OC | -3.91%
O=C(/C=C/c1ccccc1[N+](=O)[O-])NCC1CCCO1 (configuration not stated) | 28%
Clc1ccc(-c2csc(-c3ccncc3)n2)cc1 | 78.2% (active)
COc1ccc(/C=C/c2noc(-c3ccccc3OC(C)=O)n2)cc1 | 50.5% (active)
COc1cc(/C=C/C(=O)O)cc(S(=O)(=O)Nc2ccccc2C(=O)NCCc2ccccc2)c1OC | 55.3%
COc1ccc(/C(N)=N/OC(=O)CCCc2ccccc2)cc1 | 89.8% (active)
O=C1C(=O)N(CCCN2CCOCC2)C(c2ccc([N+](=O)[O-])cc2)/C1=C(\O)c1ccc2c(c1)OCCO2 (configuration not stated) | 22.5%
Cc1cccc(C(=O)Nc2ccc(C(=O)N/N=C/c3cccc(C)n3)cc2)c1 | 3.17%
O=[N+]([O-])c1ccc(N/N=C/c2ccccc2)cc1 | 60.4% (active)

Compound | inhibition
O=C(Cc1cccs1)NCc1cccc(C(F)(F)F)c1 | 61.9% (active)
CC(C)NS(=O)(=O)c1ccc(NC(=O)c2cccnc2)cc1 | -10.5%
C=CCOC(=O)C(=C)C | -5.85%
CC(=O)c1ccc(NC(=O)c2ccc3c(Cl)c4c(nc3c2)CCCC4)cc1 | -8.45%
O=[N+]([O-])c1ccccc1/C=C/CN1CCCC(CO)C1 (configuration not stated) | -4.92%
COCC1CCCN(Cc2nc(-c3ccc4c(c3)OCO4)no2)C1 (configuration not stated) | 53.7% (active)
Cc1ccc(Cn2ccc(NC(=O)C3C4CCC(C4)C3C(=O)O)n2)cc1 (configuration not stated) | -3.4%
COc1ccc(C2CC(c3cccs3)=NN2c2nc(C)c(C(C)=O)s2)cc1OC (configuration not stated) | 15.6%
CC(=O)c1sc(N/N=C/c2ccc(C(C)C)cc2)nc1C | 69.3% (active)
O=S(=O)(c1ccc(F)cc1)N1CCN=C1SCc1cccc(F)c1 | -6%
COc1ccccc1C(=O)Nn1cnnc1 | -6.2%
COc1ccc(/C=N/NC(=O)C2CC2)c(OC)c1OC | -1.72%
COc1ccccc1NC(=O)/C=C/C(=O)O | -5.02%
COc1cc2c(C(=O)N(C)c3cc(Cl)ccc3OC)cn(C)c(=O)c2cc1OC | -4.23%
O=C(CCc1ccccc1)Nc1ccnn1C1CCN(Cc2ccc(OCCO)cc2)CC1 | 27.8%
Cc1nnc(NC(=O)Nc2ccc(Cl)c(Cl)c2)s1 | -3.3%
CCC(=O)Nc1nnc(S(=O)(=O)N2CCCc3ccccc32)s1 | -3.3%
COc1cccc(OC)c1C(=O)Nc1ccc2c(c1)n(C)c(=O)n2C | -1.01%
Cn1c(Nc2ccccc2)cc(=O)n(C)c1=O | -6%
CN(Cc1cc2cc(F)ccc2[nH]1)Cc1nc(-c2cnccn2)no1 | -4.61%
O=C(CNC(=O)Cc1ccccc1)N=Nc1c(O)[nH]c2ccc(Br)cc12 | 3.9%
Cn1nnc2cc(C(=O)NCCC3=CCCCC3)ccc21 | 64.2% (active)
O=C(c1cc2ccccc2s1)N1CCN(c2ccccn2)CC1 | 9.52%

From PubChem BioAssay AID2315 (National Center for Advancing Translational Sciences (NCATS), 2010)
